According to PubChem BioAssay AID432 (Sanford-Burnham Center for Chemical Genomics, 2006):
Hit rate of the full screen: of about 64,000 compounds, about 15 (0.02%) were called active. The rule behind the calls is not given here. Only a sample is shown. Potency and affinity values are given separately.

Target: Bcl-2-related protein A1 (Mus musculus) (UniProt Q07440)
Test: Bfl-1 inhibitors, primary screen, biochemical, fluorescence polarization, FITC-Bid, mouse (AID 432)
Conditions: FITC-Bid BH3 peptide fluorescence polarization displacement; at 20 µM; stronger effect = higher value

Sequence of Bcl-2-related protein A1 (Mus musculus) (Q07440 whole entry, looked up): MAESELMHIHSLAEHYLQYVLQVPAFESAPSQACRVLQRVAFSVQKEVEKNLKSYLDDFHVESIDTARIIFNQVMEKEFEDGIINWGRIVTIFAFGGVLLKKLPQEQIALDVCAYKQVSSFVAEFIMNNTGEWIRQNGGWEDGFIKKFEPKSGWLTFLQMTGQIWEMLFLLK

displacement, inactive:
COC(=O)C(C)n1cnc2c(cnn2-c2ccc(Cl)cc2)c1=O (configuration not stated) 1.6%
CCCCCNC(=O)C(C#N)c1nc2ccccc2nc1N1CCCC1 (configuration not stated) 34.3%
Cn1c(SCc2ccccc2Cl)nnc1-c1cnccn1 -5.3%
COc1ccccc1OC(=O)c1ccc(SC)cc1OC -2.3%
Cc1cc(OCC(=O)Nc2cc(-c3nn4c(C)nnc4s3)ccc2C)ccc1Cl 10%
O=C1c2ccccc2C(Nc2ccc(S(=O)(=O)N3CCOCC3)cc2)N1c1cccnc1 (configuration not stated) 8.2%
N#CC1=C(N)OC2=C(C(=O)CCC2)C1c1ccsc1 (configuration not stated) -2.3%
Cc1csc2ncc(C(=O)Nc3cccc(C(F)(F)F)c3)c(=O)n12 -2%
Cc1ccc(-n2cccc2C(=S)N=P(N(C)C)(N(C)C)N(C)C)cc1 22.3%
Cc1ccccc1OCC(=O)NCCN(C)C -12%
CCCN1Cc2cccc(C(=O)Nc3ccc4c(c3)OCO4)c2C1=O -7.1%
COc1ccc(CCNC(=O)CSc2nnc(Cn3c(=O)sc4ccccc43)n2C)cc1OC 4.6%
O=C(c1ccc(Br)o1)N(Cc1ccccc1)c1ccccn1 -6.6%
Cn1c(=O)[nH]c(=O)c2c1nc(N1CCN(c3ccccc3)CC1)n2CCSc1ncccn1 4.5%
FC(F)(F)c1cccc(N2CCN(c3ccc4nnc(-c5ccccc5)n4n3)CC2)c1 0.4%
Fc1ccc(-c2nnc3ccc(N4CCCC4)nn23)cc1 -8.2%
COc1ccc2cnn(CCOc3ccccc3)c(=O)c2c1OC -3.4%
CCCn1c(SCC(=O)NCc2ccco2)nc2c1c(=O)n(C)c(=O)n2C -5.1%
CCOC(=O)C(NC(C)=O)(Nc1ccc(S(=O)(=O)Nc2onc(C)c2C)cc1)C(F)(F)F (configuration not stated) -2.1%
Cc1ccc(Nc2nc(C)cc(C)n2)c(Br)c1 -3.3%
CC(C)(C)NC(=O)NC(=O)COC(=O)C1CC(=O)N(Cc2ccccc2)C1 (configuration not stated) -5.1%
CCCCCOc1ccc(/C=c2\sc3ncnn3c2=O)cc1 -9%
Cc1csc(NC(=O)CSc2nnc(-c3ccco3)n2C)n1 -7.7%
COC(=O)c1[nH]c2ccc(C)cc2c1NC(=O)CN1CCCCC1C (configuration not stated) -1.2%
COc1ccccc1CNc1ncnc2c1cnn2-c1ccccc1 -2.9%
CN(C(=O)COC(=O)COc1ccccc1F)C1CCS(=O)(=O)C1 (configuration not stated) -1.5%
C=CCn1c(C)cc(C(=O)CSc2nnc(NCc3ccccc3)s2)c1C 3.3%
